Compound activity as filed in PubChem BioAssay.
Shown are actives, neighbours in structure and some others; about 1.3% of the full set was active somewhere.
EBV gp42 block = blocks Epstein-Barr virus glycoprotein 42 binding; Q1HVG2; Fluorescence polarization binding assay, mP read-out; inhibition, % (tested at 21.74 µM); 220,000 tested, 0.42% active; in the data active means inhibition above about 50%
Target sequence (Q1HVG2 whole entry, looked up): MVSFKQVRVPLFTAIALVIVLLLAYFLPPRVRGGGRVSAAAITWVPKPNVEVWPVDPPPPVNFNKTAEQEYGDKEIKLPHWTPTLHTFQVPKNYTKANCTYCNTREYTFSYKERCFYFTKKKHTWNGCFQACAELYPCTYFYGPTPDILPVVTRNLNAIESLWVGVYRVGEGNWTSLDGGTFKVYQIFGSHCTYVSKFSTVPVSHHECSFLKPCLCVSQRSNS
MCL1-BIM inh = disrupts human MCL1 binding to BIM-BH3 peptide | 320,000 tested, 0.68% active | Q07820 | GST-MCL1 / FITC-Bim-BH3 fluorescence polarization | inhibition, % at 10.9 µM;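 active means inhibition above the mean inhibition of all tested compounds plus 3 SD, set per campaign, cut at about 40% in these data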;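 further: 0% = DMSO wells and 100% = unlabeled Bim-BH3 peptide control; higher means more loss of mP so more displacement of Bim peptide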
Target sequence (Q07820 whole entry, looked up): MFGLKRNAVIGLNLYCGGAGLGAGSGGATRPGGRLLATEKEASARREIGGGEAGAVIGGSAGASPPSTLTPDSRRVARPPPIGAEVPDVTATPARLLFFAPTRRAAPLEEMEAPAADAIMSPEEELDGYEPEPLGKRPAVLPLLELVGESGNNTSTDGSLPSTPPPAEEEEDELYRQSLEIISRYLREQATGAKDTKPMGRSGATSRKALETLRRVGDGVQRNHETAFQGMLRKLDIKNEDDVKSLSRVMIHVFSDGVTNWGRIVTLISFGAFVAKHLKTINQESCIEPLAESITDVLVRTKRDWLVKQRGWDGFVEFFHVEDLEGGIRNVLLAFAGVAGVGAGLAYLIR
MEX-5 binding = C. elegans MEX-5 TCR-2 RNA binding activity; Q9XUB2; MEX-5/FITC-TCR2 RNA binding, fluorescence polarization; stronger effect = lower value; activity score (negative = inhibition of binding), % at 10 µM; 300,000 tested, 0.38% active;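 active means inhibition past about -25% in most replicates, and total fluorescence under double the plate's negative control median, limit read from the data; inconclusive means replicates evenly split on the limit, or fluorescence at least double controls; inactive means too little inhibition in most replicates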;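 further: 0% = DMSO and -100% = 5 µM competing unlabeled TCR2 RNA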
Bcl-xL primary = blocks human Bcl-xL binding to Bim BH3 peptide; 320,000 tested, 0.7% active; inhibition, % at 10.9 µM; Q07817; GST-Bcl-xL / FITC-Bim BH3 peptide fluorescence polarization;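 active means inhibition above the mean of all tested compounds plus 3 SD, cutoff set per campaign, cut at about 30% in these data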;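 further: 0% = DMSO wells and 100% = unlabeled Bim-BH3 peptide competitor; inhibitors lower millipolarization by displacing the labeled peptide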
GLD-1 TGE inh = GLD-1-TGE RNA interaction inhibition (C. elegans); Q17339; purified GLD-1 + fluorescein TGE RNA, fluorescence polarization; inhibition, % at 5.96 µM; 320,000 tested, 0.44% active; AID 2280;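 active means percent inhibition above a per-plate cutoff, the plate mean of test compounds plus 3 SD, cut at about 30% in these data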;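 further: 0% = DMSO wells with GLD-1 and probe and 100% = wells lacking GLD-1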
* marks the source's active call; other numbers are inactive results; ? = inconclusive; / = no result given.

SMILES	EBV gp42 block	MCL1-BIM inh	MEX-5 binding	Bcl-xL primary	GLD-1 TGE inh
COC(=O)c1ccccc1NC(=O)Nc1ncccc1C	64.4*	4.2	-2.1	4.6	3.8
CN1CCN(C2=C(Cl)C(=O)N(C3CCCCC3)C2=O)CC1	-7.4	29.4	-2.2	24.1	17.8
O=C(Nc1ccc(Br)cc1)c1ccc2ncsc2c1	/	-9.5	-0.1	-2.2	0.9
CCCCNC(=O)CCn1nc(-c2ccc(C)cc2)c2ccccc2c1=O	/	8.4	1.1	2.1	4.1
Cc1ccsc1C(=O)OCC(=O)Nc1c(Cl)cccc1C(F)(F)F	-8.8	-15.4	0.2	4.6	0.8
COc1cccc(C(=O)NCC(=O)NNc2ncnc(N)c2[N+](=O)[O-])c1	-5.8	-3.3	-32.5*	-2.5	5.6
C[C@@H]1O[C@@H](OC2C(O)C(OCCc3ccc(O)c(O)c3)OC(CO)C2OC(=O)/C=C/c2ccc(O)c(O)c2)[C@H](O)[C@H](O)[C@H]1O (some centres undefined)	/	38.9	-46.0*	17.5	7.8
O=C(NNc1ccccn1)C(=O)NNS(=O)(=O)c1ccc(F)cc1	-6.1	-1.4	-31.0*	-1.1	-5.0
Cc1ccc(N2C(=O)c3cccc4c(N)ccc(c34)C2=O)c2cccnc12	39.3	15.6	-9.7	30.4*	-0.3
Cc1cc(NC(=O)COC(=O)C(C)Oc2ccc(Cl)cc2Cl)no1 (centres undefined)	/	6.0	-0.4	3.3	-1.7
COc1ncnc2c1ncn2CC1COC(C)(C)O1 (centres undefined)	/	9.1	0.8	9.3	-3.8
Cc1cccc(C)c1NC(=O)NN=C1CCCCC1	-20.2	-2.2	-28.5*	1.5	-5.5
CCOc1ccc(C2C(C#N)=C(N)Oc3cc(C)n(CCN(C)C)c(=O)c32)cc1OCC (centres undefined)	-3.9	-1.5	-2.5	2.6	7.5
CCc1ccc(OCCCC(=O)Nc2ccc(S(=O)(=O)Nc3cc(C)nc(C)n3)cc2)cc1	/	3.4	2.5	7.5	-1.1
CN(C)c1ccc(/C=C/c2cc[n+](C)cc2)cc1	-90.9	-5.4	27.1	9.4	94.6*
COC(=O)Cc1ccc(OC(=O)CCS(=O)(=O)c2ccc(C)cc2)cc1	/	-0.6	-0.3	2.3	2.5
C/C(=C\c1ccccc1F)C1Nc2cccc3cccc(c23)N1	/	38.6	/	30.8*	21.1
O=C(Nc1ccc(S(=O)(=O)Nc2nccs2)cc1)c1ccc(N2C(=O)c3ccccc3C2=O)cc1	-69.3	-117.2	-29.1*	-57.8	-44.2
CCc1ccc(/C=C2\Oc3c(ccc(O)c3CN3CCN(CCO)CC3)C2=O)cc1	-5.0	48.6*	-30.0*	51.2*	7.5
Cc1nc2sc(-c3ccccc3)cc2c(=O)n1N	-11.6	-4.8	-31.9*	11.9	0.5
CC1C/C(=N\NC(=O)c2ccc(NS(=O)(=O)c3ccc(Br)cc3)cc2)CC(C)(C)C1 (centres undefined)	-1.2	11.6	-3.1	5.5	8.0
CC(C)COc1cccc(C(=O)Nc2ccc(S(=O)(=O)N3CCOCC3)cc2)c1	-7.3	3.8	-1.7	-0.4	8.3
Cc1ccccc1-n1c(=O)cc(NCC2CCCO2)[nH]c1=O (centres undefined)	-17.0	16.9	-1.8	35.8*	10.6
CN=C(NC(=O)Nc1c(C)cccc1C)NC(=O)Nc1c(C)cccc1C	-5.0	-2.7	0.0	4.1	-5.2
CCOc1ccc(NC(=O)Cc2ccc(S(=O)(=O)N3CCCCC3)cc2)cc1OCC	/	/	/	/	1.0
SMILES	EBV gp42 block	MCL1-BIM inh	MEX-5 binding	Bcl-xL primary	GLD-1 TGE inh
CC(=O)c1ccc(N2CCN(C(=O)C(=O)c3cn(CC(=O)N4CCCCCC4)c4ccccc34)CC2)cc1	/	3.0	-10.9	3.6	-3.8
Cc1cc(C)cc(N(CC(=O)NC2CCC(C)CC2)S(=O)(=O)c2c(C)[nH]c(=O)[nH]c2=O)c1 (centres undefined)	-9.6	-2.7	-0.3	2.0	-7.8
O=C(Nc1nccs1)C(c1ccccc1)N1CCCC1 (centres undefined)	65.4*	3.1	3.0	4.2	3.8
N#C/C(=C/c1ccco1)c1nc2ccccc2s1	-7.5	5.5	-3.7	32.7*	10.6
COc1ccc(NC(=O)CSc2nc3c(c(-c4cccs4)c2C#N)CN(C)CC3)cc1OC	56.8*	30.0	-3.4	42.1*	17.7
COc1ccc(C(=O)Nc2nnc(CC(=O)N/N=C/c3ccc(O)cc3O)s2)cc1	/	4.4	?	3.5	43.4*
Cc1ccc2[nH]c3c(c2c1)CCN(C)C3	/	-2.7	-0.6	-0.1	6.0
Cc1nn(-c2ccccc2)c(N2CCCC2)c1/C=C1\N=C(c2ccc(F)cc2)OC1=O	82.1*	-17.5	?	1.3	-5.0
COC(=O)C1(C)NC(c2ccco2)C2C(=O)N(c3ccc(F)cc3)C(=O)C21 (centres undefined)	1.6	1.3	-2.5	1.0	2.3
CCC/C=N/NC(=O)C1COc2ccccc2O1 (centres undefined)	-15.6	2.4	2.7	97.6*	8.8
COC(=O)Cc1[nH]c(=S)[nH]c1C(=O)OC	-8.2	-1.3	5.3	-0.3	-0.6
CC(C)C(C(=O)Nc1nccs1)c1ccccc1 (centres undefined)	3.8	4.5	-0.8	5.3	2.2
COc1ccc(Cl)cc1N(CC(=O)N1CCCC1)S(C)(=O)=O	/	-0.9	-0.4	-0.4	-0.2
Cn1nnc(NC(=S)NC(=O)c2cc(Cl)ccc2Cl)n1	/	13.3	-1.6	9.0	-1.4
O=C(Nc1oc2ccc(Cl)cc2c(=O)c1-c1ccc(F)cc1)c1ccco1	/	4.3	1.7	6.1	-0.9
CC(=O)NN1C(=O)/C(=C\c2ccccc2)SC1=S	/	5.4	-0.8	3.5	0.4
Cc1ccc(CNC(=O)C2CCCN(S(=O)(=O)c3ccc(F)cc3)C2)cc1 (centres undefined)	/	/	2.8	/	/
CN(C)c1cccc2c1c(NS(=O)(=O)c1cn(C)cn1)nn2C	/	9.1	-29.9*	15.6	5.8
COC(=O)CCC(=O)OC1(C)C(=O)C2=CN(Cc3ccc(OC)cc3)C(c3ccc(OC)cc3)=CC2=C(Br)C1=O (centres undefined)	/	5.6	-7.8	11.1	6.2
Cc1nc2ccc(C(=O)N3c4ccccc4CC3C)cc2s1 (centres undefined)	-6.8	-8.8	0.8	-2.0	-1.1
